KB-V1 MDR tox – kills drug-selected multidrug resistant KB-V1 cells; KB-V1 MDR cells viability, CellTiter-Glo, 72 h; Potency, µM (top dose mostly 46.1 µM), actives largely listed as cytotoxic; 3.4% of 400,000 active; AID 1347076; also: % is scaled to controls: 0 for no effect and ±100 for the full control effect; nearly all actives have a fitted effect of over 60% in size
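Cytotoxicity toward P-gp-expressing KB-V1 cells was determined as loss of CellTiter-Glo luminescence after 72 h at 37 degrees C. Compounds were tested in quantitative HTS format across a concentration range, with curves fitted to normalized data.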
MCF10A rerep – inducers of DNA re-replication in MCF 10A breast cells; Potency, µM (titrated, usually from 46.1 µM), inactives show at the highest dose activity, positive = re-replication, actives largely listed as activators; MCF 10A DNA re-replication, Hoechst nuclear intensity, 48 h; 2.9% of 350,000 active; also: % of control where 0% means no effect; nearly all actives have a fitted effect of over 50% in size
HT1080NT lethal – kills 2HG-producing HT-1080-NT fibrosarcoma cells; HT-1080-NT fibrosarcoma viability, CellTiter-Glo ATP luminescence, 48 h; Potency, µM (series often up to 46.1 µM), for inactives: at the highest dose activity, negative = less viability, hits mostly cytotoxic; 1.6% of 360,000 active;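 also: NT is the 2HG producing partner of a matched IDH1 knockdown line; 0% = DMSO-treated cells and -100% = media-only wells without cells; nearly all actives have a fitted effect of over 55% in size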
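750 cells/well, RPMI + 5% FBS; 2 h settle, compound pin-transfer, 48 h at 37 degrees C. CellTiter-Glo 10 min RT, luminescence. Normalized to DMSO and media-only wells.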
HT1080 IDH1KD tx – kills HT-1080 cells with IDH1 knockdown; Potency, µM (titrated, usually from 46.1 µM), without a hit: at the top dose activity, negative = toxicity, usual class: cytotoxic; AID 686971; 2% of 360,000 active; HT-1080 IDH1 knockdown viability, ATP luminescence, 48 h;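 also: 0% = DMSO wells and -100% = cell-free medium wells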
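HT-1080-IDH1KD cells (IDH1 knocked down), 750/well in RPMI with 5% FBS, treated with compound 48 h at 37 degrees C. Viability by CellTiter-Glo luminescence, normalised to DMSO and no-cell wells; concentration-response curves classed.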
SW480 rerep – DNA re-replication induction in SW480 cells. SW480 DNA re-replication, Hoechst DNA content imaging, 48 h. Potency, µM (top dose mostly 46.1 µM), inactives show top-dose re-replication activation, most hits filed as activators. 1.8% of 340,000 active. AID 624297; also: % of control where 0% means no effect; nearly all actives have a fitted effect of over 55% in size
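Image-based DNA-content assay: after two days of treatment, nuclei were labelled with the DNA dye Hoechst and imaged, and hits were compounds raising the count of nuclei showing high fluorescence intensity.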
KB-3-1 cytotox – KB-3-1 parental cell cytotoxicity | AID 1347075 | 1.4% of 400,000 active | KB-3-1 viability, CellTiter-Glo ATP luminescence, 72 h | Potency, µM (series often up to 46.1 µM), usual class: cytotoxic; also: % is scaled to controls: 0 for no effect and ±100 for the full control effect; nearly all actives have a fitted effect of over 60% in size
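Multi-concentration cytotoxicity screen in KB-3-1 cells grown in DMEM lacking phenol red with 10% FBS. After 72 h at 37 °C with compound, ATP-dependent luminescence was recorded.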
Active calls of the source: *; i = inactive; ? = inconclusive; · = no result given; [ ] = another dose, or the depositor's remark. Only some compounds are listed: those with a hit (about 8% of all), similar ones and a draw of the others. Calls follow the shape of the dose curve; as a rule, active = well fitted curve in the direction sought with a large enough effect; inconclusive = small, poorly fitted or top-dose-only effect, or another doubt; inactive = no such curve, though single readings can be large; an effect the other way counts as inactive or inconclusive. Potency is read from the fitted curve at half-maximal effect.

SMILES	KB-V1 MDR tox	MCF10A rerep	HT1080NT lethal	HT1080 IDH1KD tx	SW480 rerep	KB-3-1 cytotox
CCCCCCCCCCOC(=O)Cn1c(COc2ccccc2)[n+](C)c2ccccc21	i	?	-24.1%	-6.1%	-2.1%	i
CCCCN(CCCC)c1ccc(C=Nc2ccc(/C=C/c3ccnc4ccccc34)cc2)cc1C	23.1µM*	·	·	·	·	?
Nn1c(C2CCCCC2)nc2ccccc2c1=O	i	0.0%	0.0%	1.5%	-17.0%	i
COc1cccc(/C=c2\s/c(=C/C(=O)c3ccc(C)cc3)[nH]c2=O)c1OC	?	13.8%	2.1%	5.5%	-4.1%	i
Cc1cccn2c(=O)c3cc(C(=O)NCCN4CCOCC4)c(=N)n(Cc4ccc(F)cc4)c3nc12	?	2.31µM*	-22.3%	?	?	16.4µM*
CSc1cccc(NC(=O)N2CCN(C)CC2)c1	?	-1.9%	-0.7%	-3.9%	-2.9%	i
O=C(CSc1nnc(-c2ccccn2)n1Cc1ccco1)c1ccccc1	?	6.5%	-2.4%	1.5%	-5.8%	i
O=S(=O)(c1ccc(Oc2ccc(F)c(Cl)c2)nc1)N1CCOCC1	23.1µM*	-5.4%	-0.1%	-3.8%	-5.9%	i
CCCC1O[C@@H]2C[C@H]3[C@@H]4CCC5=CC(=O)C=C[C@]5(C)[C@H]4[C@@H](O)C[C@]3(C)[C@]2(C(=O)CO)O1 (stereo partly specified)	i	5.5%	-3.4%	8.8%	-27.3%	i
CCOc1cc(C(=O)Nc2cc(C)ccn2)cc(OCC)c1OCC	i	?	-17.2%	-22.6%	16.4%	?
COC(=O)CSc1nc2c(c(-c3ccco3)c1C#N)CCCC2	i	?	-3.1%	-0.6%	0.3%	i
COc1cccc(-c2nnc(NC(=O)c3ccc(S(=O)(=O)N4CC(C)OC(C)C4)cc3)o2)c1 (stereo unspecified)	?	?	?	9.2µM*	?	?
Cc1ccc(S(=O)(=O)N2CCCOC2CNC(=O)C(=O)NCc2cccs2)cc1 (stereo unspecified)	9.2µM*	5.4%	-3.3%	0.2%	?	i
COc1ccc(C)cc1NC(=O)c1nnn(Cc2cccc(C(F)(F)F)c2)c1N	i	2.06µM*	-24.6%	?	11.2%	?
COc1ccc(OC)c(-c2cc(C3CCN(c4cc(Cl)nc(N)n4)CC3)[nH]n2)c1	3.26µM*	20.6µM*	-11.1%	?	?	7.31µM*
O=C(O)CCc1ccc2ccccc2c1	i	·	·	·	·	i
COc1ccc(-n2nnnc2SCC(=O)Nc2ccc3c(c2)OCCO3)c(OC)c1	i	0.5%	-9.0%	-14.5%	5.2%	i
COCCCNC(=O)c1cc2cc(Br)ccc2oc1=O	i	3.1%	?	25.2%	-7.8%	i
C=CCn1c(SCC(=O)N2CCN(c3ccccc3)CC2)nnc1-c1ccco1	13µM*	8.6%	0.6%	4.3%	-4.5%	i
Cc1cc(N)ccc1NC(=O)CN1CCOCC1	?	4.6%	1.1%	6.7%	-6.3%	i
Cc1cc(C(=O)COC(=O)c2cnccn2)c(C)n1-c1ccc(Br)cc1	14.6µM*	12.0%	8.0%	-7.0%	-5.4%	?
O=c1cc(CSc2nnc(Nc3ccccc3F)s2)nc2sccn12	16.4µM*	?	?	18.4µM*	?	?

Screening results deposited in PubChem by National Center for Advancing Translational Sciences (NCATS).
